Results published in PubChem BioAssay AID1825 (The Scripps Research Institute Molecular Screening Center, 2009).
The whole screen tested about 290,000 compounds, of which about 2,300 (0.79%) were called active. This excerpt belongs to a sample that is enriched for actives. Unmarked numbers belong to inactive results. Cut-off read from the data, not from the text of the source: active = inhibition above about 22%; inactive = the rest.

Experiment: IEC-6 cell viability reduction – luminescence, cytotoxicity control for KLF5 inhibitor project, primary screen (AID 1825);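 note: 0% = plate median of test compound wells and 100% = cytotoxic reference compound wells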
Conditions: IEC-6 cytotoxicity, at 5 µM, active compounds read high
For `COc1ccc(CCNS(=O)(=O)c2cn(C)nc2C)cc1`, the inhibition was 3%. In the case of `CC(=O)NC1=NN(C(C)=O)C(C)(c2ccc(Cl)s2)S1` (centres undefined), the inhibition is reported as 23.7% (active). Work on `O=C(NCCc1nnc2ccc(SCC(=O)N3CCOCC3)nn12)c1ccccc1` yielded an inhibition of -3.4%. For `COc1cccc(N2C(=O)CN(Cc3ccccc3)C2=S)c1`, the inhibition was 9.4%. With `COc1ccccc1N1CCN(C(=O)c2ccc(Cl)c(S(=O)(=O)N3CCCC3)c2)CC1` the inhibition was -2.9%. Work on `COc1ccc(CNS(=O)(=O)c2ccc(-c3cnc(C4CC4)o3)cc2)cc1` yielded an inhibition of -1.9%. For `COc1ccc(-n2nnnc2-c2nc3ccccc3s2)cc1`, the inhibition was -9%. In the case of `CN1C2CCC1CC(NC(=O)c1ccc([N+](=O)[O-])cc1)C2` (centres undefined), the inhibition is reported as 5%. `CC(C)=C(NC(=O)c1ccccc1)C(=O)N/N=C(\C)c1ccccc1O` gave an inhibition of 4%. With `CCN(CC)c1ccc(NC(=O)c2ccc(Cl)nc2)cc1` the inhibition was 55.7% (active). In the case of `Cc1cccc(-n2ncc(Cl)c(Cl)c2=O)c1`, the inhibition is reported as 97.5% (active). Work on `COc1ccc(C(=O)Nc2ccc(N3CCC(C)CC3)cc2)cc1Br` yielded an inhibition of -5.3%. For `C=CCc1ccccc1OCC(=O)N/N=C/c1ccccc1OCC`, the inhibition was 1.4%. `COc1ccc(Nc2ncc(C(=O)N3CCN(c4ccccc4OC)CC3)c3ccccc23)cc1` showed an inhibition of 11.7%. Compound `CC(C)OC(=O)CN1C(=O)c2ccccc2C1=O` has an inhibition of 1.2%. Compound `CCc1ccc2[nH]c(=O)c(Cc3ccccc3)c(O)c2c1` has an inhibition of -0.4%. `Cc1cccnc1NC(=O)c1cccc(S(=O)(=O)N2CCN(c3ccc(F)cc3)CC2)c1` showed an inhibition of 2.3%. `CCSc1ncc(Cl)c(C(=O)Nc2cc(C)ccc2C)n1` gave an inhibition of 5.4%. In the case of `COCCn1c(SCC(=O)Nc2nc(C)cs2)nnc1C(C)C`, the inhibition is reported as 1.6%. In the case of `Cc1nn(C(C)C(=O)NCCC2=CCCCC2)c(=O)c2nn(-c3ccccc3)c(C)c12` (centres undefined), the inhibition is reported as -2.9%. In the case of `O=C1C(=O)N(CCCN2CCOCC2)C(c2ccc([N+](=O)[O-])cc2)/C1=C(\O)c1ccc2c(c1)OCCO2` (centres undefined), the inhibition is reported as -1.8%. With `COc1ccc2cc(S(=O)(=O)Nc3ccccn3)ccc2c1` the inhibition was 1.9%. For `Cn1cccc1/C=N/NC(=O)CNc1cccc2ccccc12`, the inhibition was 47.6% (active). In the case of `O=S(=O)(c1ccc(Br)cc1)N1CCC(c2nc3ccccc3[nH]2)CC1`, the inhibition is reported as 43.7% (active). For `NC(=O)c1oc2ccccc2c1NC(=O)CS(=O)(=O)c1ccccc1`, the inhibition was 6.1%. `COc1ccc(C(=O)NN(C)c2nc(-c3ccccc3)cc(C)c2S(C)(=O)=O)cc1` gave an inhibition of 1%. With `CC(=O)N(c1ccc2oc(=O)sc2c1)S(=O)(=O)c1ccc(C)cc1` the inhibition was -2.8%. In the case of `CCOC(=O)C(=Cc1ccccc1OC)C(=O)OCC`, the inhibition is reported as -0.6%. Compound `COc1cccc2cc(-c3cc(=O)oc4cc(C)c(O)cc34)oc12` has an inhibition of -3.7%.
